FBW7 activator: FBW7 E3 ligase activators, primary screen, biochemical, AlphaScreen, human | AID 1259310, 2017 | hit rate 0.13% among 650,000 | normalized activity (activation), % at 26.1 µM | AlphaScreen FBW7–phospho-cyclin E peptide binding, activator screen; in the data active = normalized activity above about 1.9%;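 also: purified mutant Fbw7 with reduced substrate affinity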
GPR151 activ: activators of human GPR151, primary screen, cell-based, PathHunter beta-arrestin, luminescence; G-protein coupled receptor 151 (Homo sapiens), Q8TDV0; PathHunter beta-arrestin GPR151 cells; activation, % at 11.2 µM; hit rate 1% among 650,000; AID 1508602, 2020; in the data active = activation above about 4.9%;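 also: 0% = median of compound wells and 100% = cells with positive control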
Target sequence (Q8TDV0 whole entry, looked up): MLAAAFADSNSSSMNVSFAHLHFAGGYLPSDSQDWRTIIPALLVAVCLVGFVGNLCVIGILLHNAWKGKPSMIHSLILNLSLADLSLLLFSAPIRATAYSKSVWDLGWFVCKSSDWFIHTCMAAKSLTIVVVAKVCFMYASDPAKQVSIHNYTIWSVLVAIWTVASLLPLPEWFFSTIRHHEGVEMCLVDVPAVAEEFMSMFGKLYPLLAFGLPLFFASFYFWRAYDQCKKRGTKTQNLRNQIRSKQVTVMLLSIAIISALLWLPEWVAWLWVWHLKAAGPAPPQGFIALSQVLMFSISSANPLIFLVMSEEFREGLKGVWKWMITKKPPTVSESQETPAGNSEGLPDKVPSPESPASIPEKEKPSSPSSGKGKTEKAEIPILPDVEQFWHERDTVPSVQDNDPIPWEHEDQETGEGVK
MITF inh: MITF inhibitors, primary screen, biochemical, AlphaScreen, human. AlphaScreen MITF homodimerization, bead proximity signal. hit rate 0.91% among 650,000. AID 1259374, 2018. Microphthalmia-associated transcription factor (Homo sapiens), O75030. inhibition, % at 2.6 µM; in the data active = inhibition above about 50%;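 also: 0% = vehicle wells with protein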
TEAD-YAP inh: TEAD-YAP interaction inhibition, primary screen, TEAD-YAP interaction inhibitor project, luminescence, HEK-TIYL cells; TEAD-Gal4/YAP UAS-luciferase luminescence; inhibition, % at 9.12 µM; hit rate 1.4% among 640,000; AID 1259422, 2018; in the data active = inhibition above about 32%;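 also: 0% = median of test compound wells and 100% = reference inhibitor wells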
GPR151 confirm: GPR151 activators, triplicate retest, confirmation, cell-based, PathHunter beta-arrestin, luminescence; 6,700 tested, under 10 active; shares compounds with GPR151 activ; GPR151 PathHunter beta-arrestin cells, 90 min; % of EA-reagent control over plate median; activation, % at 11.2 µM;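 active = mean percent activation across replicates above the confirmation screen cutoff of 4.91%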
GPR119 counter: GPR119 activators in beta-arrestin cells, counter-screen for GPR151 activator project, cell-based, PathHunter beta-arrestin, luminescence, triplicate; AID 1508611, 2020; activation, % at 11.2 µM; hit rate 0.3% among 6,700; shares compounds with GPR151 activ; 90 min; 0 = compound-well median, 100 = enzyme-acceptor control;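 active = mean percent activation in the counterscreen above 29.09%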;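 also: counterscreen on off-target GPR119 to flag nonselective hits from the GPR151 activator screen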
* = called active by the depositor; / = not tested or not shown; ! = repeats disagree. An excerpt weighted towards active compounds, which were near 3.4% of everything screened.

SMILES	FBW7 activator	GPR151 activ	MITF inh	TEAD-YAP inh	GPR151 confirm	GPR119 counter
O=C(CNC(=O)C12CC3CC(CC(C3)C1)C2)N1CCOCC1	-0.2	-1.0	1.0	-1.1	/	/
NC(=O)c1cc(-c2ccc3c(c2)OCO3)no1	0.0	5.7*	0.4	3.5	-0.6	-1.4
CC(=O)c1ccc(COC(=O)CCC(=O)Nc2cccc([N+](=O)[O-])c2)cc1	0.2	0.2	4.6	12.0	/	/
O=C(COc1cccc(Cl)c1)Nc1ccc(Cl)c([N+](=O)[O-])c1	0.8	-0.6	13.4	-4.4	/	/
Cc1cc(/C=C(\C#N)C(=O)O)c(C)n1-c1cccc2ccccc12	0.1	-1.4	7.0	-1.3	/	/
CCOc1cc(N2CCN(C(=O)c3ccc(OC)c(OC)c3)CC2)nc(C)n1	-0.1	0.7	6.2	1.8	/	/
COCCNC(=O)C(=O)NC(C)c1ccccc1 (stereo unspecified)	-0.1	2.4	-1.2	-10.3	/	/
COc1ccc(C(=O)Nc2nn3c(-c4ccco4)nnc3s2)cc1	-0.1	2.1	2.9	4.8	/	/
CCOc1ccc(-n2nnnc2CN2CCN(S(=O)(=O)N(C)C)CC2)cc1	0.3	1.0	-12.4	9.2	/	/
CCN(CC)S(=O)(=O)c1ccc(O)c(N)c1	-0.1	2.0	5.4	-0.5	/	/
O=C1NC(=S)N/C1=C\c1ccc(-c2cccc([N+](=O)[O-])c2)o1	-0.1	-0.8	-5.5	-2.9	/	/
O=C(O)CN=C(NS(=O)(=O)c1ccccc1)c1ccccc1	0.2	4.9*!	-2.0	14.4	0.5	13.1
Cc1cc2ncn(CCC(=O)NC3CCCC3)c2cc1C	-0.1	0.5	-2.7	-1.4	/	/
C=CCSc1nc2sc3c(c2c(=O)n1CC)CCCC3	-0.2	0.2	-6.6	6.2	/	/
CCOC(=O)c1ccc(NC(=S)N2CCC(C(N)=O)(N3CCCCC3)CC2)cc1	0.1	0.1	13.8	7.9	/	/
CC1CCN(C(=O)CSc2nc(N)c(NC(=O)c3ccccc3)c(=O)[nH]2)CC1	0.2	1.1	10.9	2.2	/	/
Cc1ccc(NC(=O)CN2CCN(Cc3ccccc3)CC2)c(Br)c1	-0.1	-0.3	18.5	-8.2	/	/
COc1cc(Nc2nc(Nc3ccccc3)nc3c2ncn3Cc2ccc(C(F)(F)F)cc2)cc(OC)c1OC	0.0	-0.5	2.9	3.5	/	/
Fc1cccc(CSc2nc(Nc3ccc4c(c3)OCO4)c3ccccc3n2)c1	0.2	5.0*	-2.3	3.4	1.4	7.2
Cc1c(Cl)cccc1NC(=O)C(=O)NC(C)c1ccccc1 (stereo unspecified)	0.0	0.9	1.1	2.6	/	/
CCC(CC)C(=O)O/N=C(\N)Cc1ccc(OC)cc1	-0.3	9.3*	12.3	3.4	0.6	-0.9
CCCCOc1ccc(C(=O)N/C(=C/c2ccc(Cl)cc2)C(N)=O)cc1	-0.3	9.8*	-9.2	12.4	-0.8	5.5
O=C(NCCN1CCOCC1)c1nn2c(c1Cl)NC(c1ccco1)CC2C(F)(F)F (stereo unspecified)	0.0	5.7*	1.9	-1.2	0.5	1.2
Cc1cc(S(=O)(=O)N2CCN(C)CC2)c(C)cc1Cl	-0.1	5.3*	-6.1	-2.2	0.3	-11.5
Cc1cnc(-c2ccc(N3CCOCC3)nc2)nc1NC1CC1	0.3	1.9	-8.4	-12.1	/	/
SMILES	FBW7 activator	GPR151 activ	MITF inh	TEAD-YAP inh	GPR151 confirm	GPR119 counter
COC(=O)CNC(=O)C(Cc1ccccc1)NC(=O)OC(C)(C)C (stereo unspecified)	0.7	0.7	15.9	-4.0	/	/
COCCNC(=O)[C@@H]1C[C@H](NCc2ccccc2)CN1Cc1ccccc1Cl	1.0	8.5*	5.0	-3.9	-0.3	0.5
COc1ccccc1-c1nc2s/c(=C/c3ccc([N+](=O)[O-])cc3)c(=O)n2n1	0.2	0.4	5.1	-4.3	/	/
O=C(CSc1ccc2nnc(-c3cccnc3)n2n1)N1CCCCC1CCn1ccnc1 (stereo unspecified)	0.7	7.7*	30.8	-0.4	0.7	2.2
CCc1ccc(OC(=O)c2ccc(C(=O)Oc3ccc(CC)cc3)nc2)cc1	0.1	5.4*	-20.0	9.1	-0.3	-2.8
CC(C)CNC(=O)COC(=O)c1ccc(O)cc1	0.0	0.3	9.0	3.3	/	/
COC(=O)C1=C(N)Oc2cc(C)[nH]c(=O)c2C1c1cccc(OC)c1OC (stereo unspecified)	0.1	2.1	10.6	4.3	/	/
Cc1cc(I)ccc1NC(=O)Cn1c(=O)oc2ccccc21	0.9	-0.3	18.1	15.5	/	/
Cc1ccc(N(CCCCN2C(=O)c3ccccc3C2=O)C(=O)c2cccc(C)c2)cc1	-0.1	0.8	1.5	6.5	/	/
N#Cc1cc2cc3c(cc2nc1SCC(=O)Nc1ccc(F)cc1)OCCO3	-0.1	6.2*	-7.9	6.8	0.5	-10.4
COC(=O)c1cc2c(cc1NC(=O)NCc1noc3ccccc13)OCO2	0.0	9.2*	9.0	11.0	0.6	-3.4
COc1cc(C(=O)N2N=C(C3CC3)CC2(O)C(F)(F)F)cc(OC)c1OC (stereo unspecified)	0.1	-1.1	-1.3	10.1	/	/
CCC1Sc2ccccc2N(CC(=O)NCc2ccc(C)cc2)C1=O (stereo unspecified)	-0.3	-0.5	5.5	0.4	/	/
Cc1nc2c(nnn2Cc2ccccc2)c(=O)n1Cc1ccccc1	0.0	10.5*	-3.7	10.0	-0.4	5.0
O=C(NCc1ccc(F)cc1)C(=O)Nc1cccc(Cl)c1	0.1	5.1*	-3.3	-6.3	2.7	-0.4
CC1(C)CC(=O)C2=C(C1)Nc1ccccc1NC2c1ccc2c(c1)OCO2 (stereo unspecified)	-0.2	-1.7	-3.1	-21.5	/	/
O=C(O)c1ccc(Oc2ccc(N3C(=O)c4ccc(Oc5ccc([N+](=O)[O-])cc5)cc4C3=O)cc2)cc1	-0.1	0.7	0.6	-5.4	/	/
CCc1cccc(CC)c1NC(=O)CCCC(=O)O	0.9	6.6*	9.1	3.0	-0.1	0.1
CN(C)CC(C)(C)C1OCC2(CO1)COC(C(C)(C)CN(C)C)OC2 (stereo unspecified)	-0.1	6.9*	12.7	12.9	0.0	-2.5
COc1ccc(/C=C2\N=C(c3ccccc3OC)OC2=O)c(OC)c1	0.0	6.5*	-3.2	-6.6	0.5	-2.4

Bioassay records from PubChem.
